Laboratory results as given in publication PMC7862700, “An all-to-all approach to the identification of sequence-specific readers for epigenetic DNA modifications on cytosine”.

Key:
Assay in all cases: DAPPL (digital affinity profiling via proximity ligation, sequencing); 10 mM Tris-HCl pH 7.5, 50 mM NaCl, 1 mM DTT, 4% glycerol, room temperature, 30 min; GST-TFs on glutathione beads, 16-mer random dsDNA library, 0.1% formaldehyde crosslink after washing; high values mean tight binding
Details in all cases: protein: recombinant; tags: N-terminal GST; dsDNA, one strand shown
ERF = biological target: T1, ERF (Homo sapiens, UniProt P50548 1-548)
T1 sequence: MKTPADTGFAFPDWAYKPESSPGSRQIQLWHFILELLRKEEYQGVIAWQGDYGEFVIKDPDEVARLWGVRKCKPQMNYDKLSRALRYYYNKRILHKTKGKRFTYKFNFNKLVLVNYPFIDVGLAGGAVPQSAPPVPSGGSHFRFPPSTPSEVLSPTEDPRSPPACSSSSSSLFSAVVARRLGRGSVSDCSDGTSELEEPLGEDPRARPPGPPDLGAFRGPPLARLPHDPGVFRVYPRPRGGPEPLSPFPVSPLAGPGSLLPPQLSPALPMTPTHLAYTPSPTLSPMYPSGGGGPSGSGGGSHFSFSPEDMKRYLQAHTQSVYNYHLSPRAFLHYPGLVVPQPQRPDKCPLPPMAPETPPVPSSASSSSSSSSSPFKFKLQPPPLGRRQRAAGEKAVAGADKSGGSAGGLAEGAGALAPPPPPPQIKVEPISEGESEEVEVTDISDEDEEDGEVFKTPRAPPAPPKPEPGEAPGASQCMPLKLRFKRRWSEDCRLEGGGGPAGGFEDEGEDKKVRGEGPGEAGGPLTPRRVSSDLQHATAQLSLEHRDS
Method in brief: (§1)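 Human transcription factors carrying a GST fusion were produced in yeast, bound to glutathione beads, tagged with DNA barcodes and pooled together with a tag-only sample. Each pool was held with 200 nmole of a random double-stranded 16-mer DNA library in Tris/NaCl/DTT/glycerol buffer for 30 min at room temperature, then washed, crosslinked in 0.1% formaldehyde, proximity-ligated with BsaI/T4 ligase (1 h, 37 °C), PCR-amplified and sequenced on an Illumina NextSeq500. Binding signal is the read frequency of each hexamer for a given factor divided by its frequency in the tag-only sample.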

ETV3L = biological target: T2, ETV3L (Homo sapiens, UniProt Q6ZN32 1-361)
T2 sequence: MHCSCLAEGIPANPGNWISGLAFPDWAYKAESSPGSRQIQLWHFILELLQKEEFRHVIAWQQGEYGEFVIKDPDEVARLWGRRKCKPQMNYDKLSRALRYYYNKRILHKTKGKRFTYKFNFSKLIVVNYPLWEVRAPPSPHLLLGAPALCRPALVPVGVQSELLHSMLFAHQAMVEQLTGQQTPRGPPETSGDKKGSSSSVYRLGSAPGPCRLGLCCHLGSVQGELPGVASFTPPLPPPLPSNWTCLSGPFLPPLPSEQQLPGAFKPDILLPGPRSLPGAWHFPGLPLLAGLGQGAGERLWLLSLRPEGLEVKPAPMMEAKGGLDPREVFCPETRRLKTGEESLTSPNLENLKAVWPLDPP
Method in brief: as §1

ETS2 = biological target: T3, ETS2 (Homo sapiens, UniProt P15036 1-469)
T3 sequence: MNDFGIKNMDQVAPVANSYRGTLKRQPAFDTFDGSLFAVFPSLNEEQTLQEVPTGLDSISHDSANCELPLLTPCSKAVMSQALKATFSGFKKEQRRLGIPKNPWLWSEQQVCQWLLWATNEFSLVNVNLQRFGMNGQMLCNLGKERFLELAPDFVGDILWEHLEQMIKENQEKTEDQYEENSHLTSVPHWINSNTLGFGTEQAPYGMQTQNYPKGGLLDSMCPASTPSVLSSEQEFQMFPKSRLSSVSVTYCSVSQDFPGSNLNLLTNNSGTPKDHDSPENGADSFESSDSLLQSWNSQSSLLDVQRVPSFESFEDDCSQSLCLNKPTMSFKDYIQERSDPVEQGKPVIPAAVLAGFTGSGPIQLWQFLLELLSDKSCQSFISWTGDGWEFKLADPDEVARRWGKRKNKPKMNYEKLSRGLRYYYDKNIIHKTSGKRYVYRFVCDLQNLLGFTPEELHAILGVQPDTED
Method in brief: as §1

SPDEF = biological target: T4, SPDEF (Homo sapiens, UniProt O95238 1-335)
T4 sequence: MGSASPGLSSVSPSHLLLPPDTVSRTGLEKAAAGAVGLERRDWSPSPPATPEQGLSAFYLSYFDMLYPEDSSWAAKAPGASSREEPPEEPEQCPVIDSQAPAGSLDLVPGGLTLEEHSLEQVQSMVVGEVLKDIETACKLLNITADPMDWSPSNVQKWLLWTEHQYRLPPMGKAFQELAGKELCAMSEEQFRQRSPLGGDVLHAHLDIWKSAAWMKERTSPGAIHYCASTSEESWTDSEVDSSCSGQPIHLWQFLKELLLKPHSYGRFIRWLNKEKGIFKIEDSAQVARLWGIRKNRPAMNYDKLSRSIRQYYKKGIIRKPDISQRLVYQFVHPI
Method in brief: as §1

ETV7 = biological target: T5, ETV7 (Homo sapiens, UniProt Q9Y603 1-341)
T5 sequence: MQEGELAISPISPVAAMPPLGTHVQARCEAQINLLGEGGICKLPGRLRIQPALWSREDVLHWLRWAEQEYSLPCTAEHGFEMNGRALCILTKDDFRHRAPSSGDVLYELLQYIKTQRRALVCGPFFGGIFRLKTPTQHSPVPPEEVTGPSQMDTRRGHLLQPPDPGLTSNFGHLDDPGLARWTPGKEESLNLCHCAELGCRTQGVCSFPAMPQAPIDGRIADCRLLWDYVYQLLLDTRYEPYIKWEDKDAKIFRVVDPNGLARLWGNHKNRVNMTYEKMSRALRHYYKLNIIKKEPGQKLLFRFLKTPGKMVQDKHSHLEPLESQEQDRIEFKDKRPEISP
Method in brief: as §1

ELF5 = biological target: T6, ELF5 (Homo sapiens, UniProt Q9UKW6-2 1-255)
T6 sequence: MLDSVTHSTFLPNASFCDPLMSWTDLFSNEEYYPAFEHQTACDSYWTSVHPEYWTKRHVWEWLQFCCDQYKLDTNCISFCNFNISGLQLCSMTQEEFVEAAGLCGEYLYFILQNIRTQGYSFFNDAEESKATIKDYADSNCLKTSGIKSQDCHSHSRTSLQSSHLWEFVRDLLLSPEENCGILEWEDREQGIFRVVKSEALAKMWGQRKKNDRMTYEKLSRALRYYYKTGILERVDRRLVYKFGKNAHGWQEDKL
Method in brief: as §1

ETV3 = biological target: T7, ETV3 (Homo sapiens, UniProt P41162-2 1-143)
T7 sequence: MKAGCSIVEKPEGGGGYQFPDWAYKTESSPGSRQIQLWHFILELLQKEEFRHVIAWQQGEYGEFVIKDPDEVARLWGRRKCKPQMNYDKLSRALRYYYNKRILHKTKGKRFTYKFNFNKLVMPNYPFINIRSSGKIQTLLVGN
Method in brief: as §1

ETV6 = ETV6 (Homo sapiens, UniProt P41212 1-452)
Method in brief: as §1

ETV6, sequence (P41212 whole entry): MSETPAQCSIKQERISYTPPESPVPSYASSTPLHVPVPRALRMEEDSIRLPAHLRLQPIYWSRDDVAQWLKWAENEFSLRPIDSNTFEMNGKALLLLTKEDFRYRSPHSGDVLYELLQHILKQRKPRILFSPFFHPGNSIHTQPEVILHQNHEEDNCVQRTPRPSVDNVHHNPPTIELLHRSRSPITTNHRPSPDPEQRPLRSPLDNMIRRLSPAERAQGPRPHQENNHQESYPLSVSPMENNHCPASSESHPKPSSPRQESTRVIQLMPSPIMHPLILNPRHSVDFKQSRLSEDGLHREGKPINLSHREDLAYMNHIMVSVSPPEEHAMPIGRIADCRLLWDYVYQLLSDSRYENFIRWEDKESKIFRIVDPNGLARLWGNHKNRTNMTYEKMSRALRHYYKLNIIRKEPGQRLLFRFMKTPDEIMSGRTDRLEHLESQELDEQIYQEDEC

Sequence	binding signal (ERF)	binding signal (ETV3L)	binding signal (ETS2)	binding signal (SPDEF)	binding signal (ETV7)	binding signal (ELF5)	binding signal (ETV3)	binding signal (ETV6)
TCTGCC	1.35 fold enrichment (6-mer frequency, TF over GST control)	1.31 fold enrichment (6-mer frequency, TF over GST control)	1.45 fold enrichment (6-mer frequency, TF over GST control)	1.26 fold enrichment (6-mer frequency, TF over GST control)	1.49 fold enrichment (6-mer frequency, TF over GST control)	1.31 fold enrichment (6-mer frequency, TF over GST control)	1.35 fold enrichment (6-mer frequency, TF over GST control)	1.32 fold enrichment (6-mer frequency, TF over GST control)
AATTAC	1.35 fold enrichment (6-mer frequency, TF over GST control)	1.25 fold enrichment (6-mer frequency, TF over GST control)	1.36 fold enrichment (6-mer frequency, TF over GST control)	1.24 fold enrichment (6-mer frequency, TF over GST control)	1.36 fold enrichment (6-mer frequency, TF over GST control)	1.33 fold enrichment (6-mer frequency, TF over GST control)	1.26 fold enrichment (6-mer frequency, TF over GST control)	1.38 fold enrichment (6-mer frequency, TF over GST control)
TATCTC	1.3 fold enrichment (6-mer frequency, TF over GST control)	1.3 fold enrichment (6-mer frequency, TF over GST control)	1.27 fold enrichment (6-mer frequency, TF over GST control)	1.22 fold enrichment (6-mer frequency, TF over GST control)	1.21 fold enrichment (6-mer frequency, TF over GST control)	1.23 fold enrichment (6-mer frequency, TF over GST control)	1.13 fold enrichment (6-mer frequency, TF over GST control)	1.21 fold enrichment (6-mer frequency, TF over GST control)
GCTCTA	1.27 fold enrichment (6-mer frequency, TF over GST control)	1.24 fold enrichment (6-mer frequency, TF over GST control)	1.16 fold enrichment (6-mer frequency, TF over GST control)	1.15 fold enrichment (6-mer frequency, TF over GST control)	1.19 fold enrichment (6-mer frequency, TF over GST control)	1.14 fold enrichment (6-mer frequency, TF over GST control)	1.1 fold enrichment (6-mer frequency, TF over GST control)	1.09 fold enrichment (6-mer frequency, TF over GST control)
CTCCTA	1.49 fold enrichment (6-mer frequency, TF over GST control)	1.36 fold enrichment (6-mer frequency, TF over GST control)	1.32 fold enrichment (6-mer frequency, TF over GST control)	1.34 fold enrichment (6-mer frequency, TF over GST control)	1.37 fold enrichment (6-mer frequency, TF over GST control)	1.41 fold enrichment (6-mer frequency, TF over GST control)	1.23 fold enrichment (6-mer frequency, TF over GST control)	1.29 fold enrichment (6-mer frequency, TF over GST control)
ATAATC	1.2 fold enrichment (6-mer frequency, TF over GST control)	1.16 fold enrichment (6-mer frequency, TF over GST control)	1.16 fold enrichment (6-mer frequency, TF over GST control)	1.17 fold enrichment (6-mer frequency, TF over GST control)	1.14 fold enrichment (6-mer frequency, TF over GST control)	1.13 fold enrichment (6-mer frequency, TF over GST control)	1.15 fold enrichment (6-mer frequency, TF over GST control)	1.19 fold enrichment (6-mer frequency, TF over GST control)
TTCATT	1.31 fold enrichment (6-mer frequency, TF over GST control)	1.3 fold enrichment (6-mer frequency, TF over GST control)	1.27 fold enrichment (6-mer frequency, TF over GST control)	1.24 fold enrichment (6-mer frequency, TF over GST control)	1.23 fold enrichment (6-mer frequency, TF over GST control)	1.18 fold enrichment (6-mer frequency, TF over GST control)	1.16 fold enrichment (6-mer frequency, TF over GST control)	1.18 fold enrichment (6-mer frequency, TF over GST control)
CAATTC	1.26 fold enrichment (6-mer frequency, TF over GST control)	1.27 fold enrichment (6-mer frequency, TF over GST control)	1.24 fold enrichment (6-mer frequency, TF over GST control)	1.33 fold enrichment (6-mer frequency, TF over GST control)	1.24 fold enrichment (6-mer frequency, TF over GST control)	1.25 fold enrichment (6-mer frequency, TF over GST control)	1.31 fold enrichment (6-mer frequency, TF over GST control)	1.16 fold enrichment (6-mer frequency, TF over GST control)
CAAATA	1.23 fold enrichment (6-mer frequency, TF over GST control)	1.1 fold enrichment (6-mer frequency, TF over GST control)	1.14 fold enrichment (6-mer frequency, TF over GST control)	1.09 fold enrichment (6-mer frequency, TF over GST control)	1.16 fold enrichment (6-mer frequency, TF over GST control)	1.06 fold enrichment (6-mer frequency, TF over GST control)	1.1 fold enrichment (6-mer frequency, TF over GST control)	1.07 fold enrichment (6-mer frequency, TF over GST control)
TTCTCC	1.53 fold enrichment (6-mer frequency, TF over GST control)	1.58 fold enrichment (6-mer frequency, TF over GST control)	1.53 fold enrichment (6-mer frequency, TF over GST control)	1.52 fold enrichment (6-mer frequency, TF over GST control)	1.46 fold enrichment (6-mer frequency, TF over GST control)	1.51 fold enrichment (6-mer frequency, TF over GST control)	1.5 fold enrichment (6-mer frequency, TF over GST control)	1.48 fold enrichment (6-mer frequency, TF over GST control)
ATCATC	1.08 fold enrichment (6-mer frequency, TF over GST control)	1.23 fold enrichment (6-mer frequency, TF over GST control)	1.25 fold enrichment (6-mer frequency, TF over GST control)	1.16 fold enrichment (6-mer frequency, TF over GST control)	1 fold enrichment (6-mer frequency, TF over GST control)	1.17 fold enrichment (6-mer frequency, TF over GST control)	1.23 fold enrichment (6-mer frequency, TF over GST control)	1.1 fold enrichment (6-mer frequency, TF over GST control)
TTATAC	1.55 fold enrichment (6-mer frequency, TF over GST control)	1.39 fold enrichment (6-mer frequency, TF over GST control)	1.42 fold enrichment (6-mer frequency, TF over GST control)	1.38 fold enrichment (6-mer frequency, TF over GST control)	1.53 fold enrichment (6-mer frequency, TF over GST control)	1.39 fold enrichment (6-mer frequency, TF over GST control)	1.37 fold enrichment (6-mer frequency, TF over GST control)	1.42 fold enrichment (6-mer frequency, TF over GST control)
CGATTT	1.09 fold enrichment (6-mer frequency, TF over GST control)	1.17 fold enrichment (6-mer frequency, TF over GST control)	1.26 fold enrichment (6-mer frequency, TF over GST control)	1.07 fold enrichment (6-mer frequency, TF over GST control)	1.13 fold enrichment (6-mer frequency, TF over GST control)	1.13 fold enrichment (6-mer frequency, TF over GST control)	1.18 fold enrichment (6-mer frequency, TF over GST control)	1.22 fold enrichment (6-mer frequency, TF over GST control)
AAGATG	1.18 fold enrichment (6-mer frequency, TF over GST control)	1.12 fold enrichment (6-mer frequency, TF over GST control)	1.16 fold enrichment (6-mer frequency, TF over GST control)	1.1 fold enrichment (6-mer frequency, TF over GST control)	1.12 fold enrichment (6-mer frequency, TF over GST control)	1.14 fold enrichment (6-mer frequency, TF over GST control)	1.09 fold enrichment (6-mer frequency, TF over GST control)	1.2 fold enrichment (6-mer frequency, TF over GST control)
ATTTTT	1.21 fold enrichment (6-mer frequency, TF over GST control)	1.2 fold enrichment (6-mer frequency, TF over GST control)	1.1 fold enrichment (6-mer frequency, TF over GST control)	1.15 fold enrichment (6-mer frequency, TF over GST control)	1.19 fold enrichment (6-mer frequency, TF over GST control)	1.16 fold enrichment (6-mer frequency, TF over GST control)	1.17 fold enrichment (6-mer frequency, TF over GST control)	1.17 fold enrichment (6-mer frequency, TF over GST control)
